Assay [1] can be described thus: NCI Yeast Anticancer Drug Screen. Data for the rad50 strain (AID 155).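 Also: 0% = growth of vehicle-only cultures of the same strain.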 As to conditions: S. cerevisiae rad50 strain growth inhibition, hits give high values. Put shortly: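 Genetically altered yeast (DNA repair pathway); compound treatment; growth inhibition vs vehicle ctrl.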
A short description of assay [2]: NCI Yeast Anticancer Drug Screen. Data for the mec2-1 strain (AID 157). To be noted: S. cerevisiae mec2-1 strain, hits give high values. Put shortly:
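Vehicle-treated cultures served as reference for growth inhibition of compound-exposed mec2-1 yeast.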

Assay [3] in a line: NCI Yeast Anticancer Drug Screen. Data for the sgs1 mgt1 strain (AID 161).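 Also: 0% = growth of cultures given vehicle only.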 To be noted: S. cerevisiae sgs1 mgt1 strain, hits give high values. Put shortly:
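Test agents were incubated with a DNA-repair-mutant yeast strain. Growth was then read and compared against vehicle-treated controls.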

A short description of assay [4]: NCI Yeast Anticancer Drug Screen. Data for the cln2 rad14 strain (AID 165).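 Also: 0% = growth equal to vehicle treated cultures.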 As to conditions: S. cerevisiae cln2 rad14 strain, hits give high values. The gist of the method: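 Each compound was tested on cln2 rad14 yeast. Inhibition of growth was calculated against vehicle-exposed controls.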
Assay [5] can be described thus: NCI Yeast Anticancer Drug Screen. Data for the bub3 strain (AID 167). As to conditions: S. cerevisiae bub3 mutant strain, hits give high values. The gist of the method: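 Yeast carrying a defined mutation is treated with each compound, and growth is compared with that of vehicle-exposed cells to give inhibition.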
A short description of assay [6]: NCI Yeast Anticancer Drug Screen. Data for the mlh1 rad18 strain (AID 175). As to conditions: S. cerevisiae mlh1 rad18 strain growth inhibition, hits give high values. Put shortly: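 Vehicle-treated cultures served as the reference for growth inhibition in a yeast strain carrying DNA damage repair alterations exposed to each compound.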
[7] abbreviates: at 5.0 µM (retest, dose inferred, filed as 0.5).
Setting [8] is: at 50.0 µM (retest, dose inferred, filed as 5.0).

The structures appear in SMILES notation. This is part of a sample that, as a whole, favours compounds with a hit. Of some 79,000 tested, about 15% had one in any assay. Values without a mark were called inactive. Active and inactive are the calls of the source. Rule as the data show it: active = growth inhibition above about 70%; inactive = the rest.

`O=C1c2ccc(O)cc2C(=O)c2c1ccc(O)c2O`: the growth inhibition in assay [1] (setting [7]) is 28%; in assay [1] (setting [8]), 97% (active); in assay [1] (at 50.0 µM) it was 76% (active); in assay [2] (setting [7]) it was 26%; in assay [2] (setting [8]), 95% (active); in assay [2] (at 50.0 µM), 67.3%. For the same compound, the growth inhibition in assay [3] (setting [7]) was 46%; in assay [3] (setting [8]), 96% (active); in assay [3] (at 50.0 µM), 83% (active); in assay [4] (setting [7]) it was 9%; in assay [4] (setting [8]) it was 73% (active); in assay [4] (at 50.0 µM) it was 41.3%. In addition, the growth inhibition is 37% in assay [5] (setting [7]); 94% (active) in assay [5] (setting [8]); 76.9% (active) in assay [5] (at 50.0 µM); 45% in assay [6] (setting [7]); 97% (active) in assay [6] (setting [8]); 77.4% (active) in assay [6] (at 50.0 µM).
For `CSc1cc(N)nc(N)n1`, the growth inhibition was 3% in assay [1] (setting [7]); -4% in assay [1] (setting [8]); 73% (active) in assay [1] (at 50.0 µM); 3% in assay [2] (setting [7]); 2% in assay [2] (setting [8]); 79.3% (active) in assay [2] (at 50.0 µM). The growth inhibition in assay [3] (setting [7]) was 4%; in assay [3] (setting [8]), 14%; in assay [3] (at 50.0 µM), 80.3% (active); in assay [4] (setting [7]) it was 1%; in assay [4] (setting [8]) it was 3%; in assay [4] (at 50.0 µM), 83.2% (active). Further, the growth inhibition was 1% in assay [5] (setting [7]); -3% in assay [5] (setting [8]); 38.9% in assay [5] (at 50.0 µM); 2% in assay [6] (setting [7]); -6% in assay [6] (setting [8]); 93.4% (active) in assay [6] (at 50.0 µM).
As to `O=C1OC(=O)C2C(c3ccccc3)=C(c3ccccc3)C(c3ccccc3)=C(c3ccccc3)C12` (configuration not stated), the growth inhibition is 37% in assay [1] (setting [7]); 77% (active) in assay [1] (setting [8]); 61% in assay [1] (at 50.0 µM); 35% in assay [2] (setting [7]); 72% (active) in assay [2] (setting [8]); 50% in assay [2] (at 50.0 µM). Besides, the growth inhibition in assay [3] (setting [7]) was 33%; in assay [3] (setting [8]), 62%; in assay [3] (at 50.0 µM), 54.4%; in assay [4] (setting [7]) it was 32%; in assay [4] (setting [8]) it was 67%; in assay [4] (at 50.0 µM) it was 76.2% (active). For the same compound, the growth inhibition was 29% in assay [5] (setting [7]); 63% in assay [5] (setting [8]); 56% in assay [5] (at 50.0 µM); 47% in assay [6] (setting [7]); 81% (active) in assay [6] (setting [8]); 62% in assay [6] (at 50.0 µM).
On to `c1ccc2c(c1)oc1cc3ccncc3cc12`, for which the growth inhibition was 43% in assay [1] (setting [7]); 96% (active) in assay [1] (setting [8]); 96.8% (active) in assay [1] (at 50.0 µM); 11% in assay [2] (setting [7]); 86% (active) in assay [2] (setting [8]); 86.3% (active) in assay [2] (at 50.0 µM). In addition, the growth inhibition in assay [3] (setting [7]) was 3%; in assay [3] (setting [8]), 83% (active); in assay [3] (at 50.0 µM), 94.8% (active); in assay [4] (setting [7]), 9%; in assay [4] (setting [8]), 89% (active); in assay [4] (at 50.0 µM), 92% (active). In addition, the growth inhibition in assay [5] (setting [7]) was 24%; in assay [5] (setting [8]), 94% (active); in assay [5] (at 50.0 µM), 96% (active); in assay [6] (setting [7]), 14%; in assay [6] (setting [8]) it was 92% (active); in assay [6] (at 50.0 µM), 95.2% (active).
In the case of `O=S1(=O)C(C(O)(c2ccccc2)c2ccccc2)CCCN1c1ccccc1` (configuration not stated), the growth inhibition is 4% in assay [1] (setting [7]); 32% in assay [1] (setting [8]); 76.5% (active) in assay [1] (at 50.0 µM); -8% in assay [2] (setting [7]); 0% in assay [2] (setting [8]); 31.4% in assay [2] (at 50.0 µM). Moreover, the growth inhibition is -1% in assay [3] (setting [7]); 16% in assay [3] (setting [8]); 70.5% (active) in assay [3] (at 50.0 µM); 1% in assay [4] (setting [7]); -19% in assay [4] (setting [8]); 12.2% in assay [4] (at 50.0 µM). The growth inhibition in assay [5] (setting [7]) is 0%; in assay [5] (setting [8]), 3%; in assay [5] (at 50.0 µM), 21.4%; in assay [6] (setting [7]), -2%; in assay [6] (setting [8]), -87%; in assay [6] (at 50.0 µM), 25.4%.
For the compound `Cc1cc([N+](=O)[O-])c2nnnn2c1`, the growth inhibition is 5% in assay [1] (setting [7]); 59% in assay [1] (setting [8]); -1.75% in assay [1] (at 50.0 µM); 2% in assay [2] (setting [7]); 28% in assay [2] (setting [8]); 1.4% in assay [2] (at 50.0 µM). Also, the growth inhibition in assay [3] (setting [7]) was 0%; in assay [3] (setting [8]), 31%; in assay [3] (at 50.0 µM), -15.2%; in assay [4] (setting [7]) it was -1%; in assay [4] (setting [8]), 4%; in assay [4] (at 50.0 µM), -9.75%. The growth inhibition in assay [5] (setting [7]) is -1%; in assay [5] (setting [8]), 28%; in assay [5] (at 50.0 µM) it was 22.4%; in assay [6] (setting [7]), 7%; in assay [6] (setting [8]) it was 65%; in assay [6] (at 50.0 µM), 34%.
As to `C1=Nc2ccccc2/C1=C/c1ccccc1`, the growth inhibition in assay [1] (setting [7]) was 10%; in assay [1] (setting [8]) it was 22%; in assay [1] (at 50.0 µM), 72.9% (active); in assay [2] (setting [7]) it was -9%; in assay [2] (setting [8]), 20%; in assay [2] (at 50.0 µM), 48.8%. For the same compound, the growth inhibition in assay [3] (setting [7]) is -13%; in assay [3] (setting [8]), 19%; in assay [3] (at 50.0 µM), 49.7%; in assay [4] (setting [7]), 27%; in assay [4] (setting [8]), 26%; in assay [4] (at 50.0 µM), 40%. Besides, the growth inhibition in assay [5] (setting [7]) is 9%; in assay [5] (setting [8]) it was 38%; in assay [5] (at 50.0 µM), 64.4%; in assay [6] (setting [7]), 2%; in assay [6] (setting [8]), 50%; in assay [6] (at 50.0 µM), 52.1%.
As to `CCCCCCCCCCCCCCCCCc1nnc(N)o1`, the growth inhibition in assay [1] (setting [7]) was 1%; in assay [1] (setting [8]), 24%; in assay [1] (at 50.0 µM), -11.8%; in assay [2] (setting [7]) it was 7%; in assay [2] (setting [8]), 33%; in assay [2] (at 50.0 µM) it was -0.5%. The growth inhibition was 18% in assay [3] (setting [7]); 51% in assay [3] (setting [8]); 19% in assay [3] (at 50.0 µM); 1% in assay [4] (setting [7]); 36% in assay [4] (setting [8]); 45.6% in assay [4] (at 50.0 µM). The growth inhibition in assay [5] (setting [7]) is 6%; in assay [5] (setting [8]) it was 40%; in assay [5] (at 50.0 µM), 11.2%; in assay [6] (setting [7]), 6%; in assay [6] (setting [8]) it was 25%; in assay [6] (at 50.0 µM), -3.6%.
On to `COc1cc2c(cc1O)C(O)CCCC2` (configuration not stated), for which the growth inhibition in assay [1] (setting [7]) is -146%; in assay [1] (setting [8]), -152%; in assay [1] (at 50.0 µM) it was 6.6%; in assay [2] (setting [7]) it was -45%; in assay [2] (setting [8]), -55%; in assay [2] (at 50.0 µM), -14.6%. Also, the growth inhibition in assay [3] (setting [7]) is -62%; in assay [3] (setting [8]), -32%; in assay [3] (at 50.0 µM) it was 41.8%; in assay [4] (setting [7]), -52%; in assay [4] (setting [8]), -61%; in assay [4] (at 50.0 µM), -4.15%. Besides, the growth inhibition in assay [5] (setting [7]) is -64%; in assay [5] (setting [8]), -75%; in assay [5] (at 50.0 µM) it was -6.4%; in assay [6] (setting [7]), -147%; in assay [6] (setting [8]) it was -108%; in assay [6] (at 50.0 µM) it was 12.3%.

Source of the values: PubChem BioAssay (NCI).
